According to PubChem BioAssay:
A number with no mark means an inactive call. For some of these results: Measured potencies and affinities stand elsewhere. Active and inactive are the calls of the source. Unless noted, no rule for the calls is given here.

What was measured:
[1] = antimalarial activity against Dd2 strain (AID 2302;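 active = growth inhibition above 50% at the single 2 µM test dose, taken to imply half-maximal potency below 2 µM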;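 also: 0% = DMSO untreated growth and 100% = chloroquine plus artemisinin killed control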); conditions: P. falciparum Dd2 in RBCs, LDH growth readout, 72 h; at 2 µM; hits give high values
[2] = HepG2 cytotoxicity, primary screen, cytotoxicity control for P. falciparum antimalarial project, cell-based, ATP luminescence (AID 2303;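 active = inhibition above 50%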;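 also: 0% = DMSO wells and 100% = digitonin-killed cells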); conditions: HepG2 viability, 24-48 h, at 10 µM, hits give high values
[3] = molecular target: L-lactate dehydrogenase (Plasmodium falciparum (isolate CDC / Honduras)) (UniProt Q27743); assay: PfLDH activity inhibition – cell lysate, 3D7 strain, counter-screen for P. falciparum growth inhibition project (AID 2304);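 also: 0% = vehicle and 100% = reference inhibitor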; conditions: P. falciparum 3D7 crude extract, LDH APAD/NBT absorbance; at 2 µM; hits give high values
[4] = inhibition of 3D7 malaria parasite growth – strain 3D7 (AID 2306);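 also: 0% = DMSO wells and 100% = chloroquine plus artemisinin control wells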; conditions: P. falciparum 3D7 erythrocytic growth, LDH absorbance, 72 h; at 2 µM; hits give high values
[5] = molecular target: Calcium-dependent protein kinase 1 (Plasmodium falciparum (isolate 3D7)) (UniProt P62344); assay: PfCDPK1 kinase inhibitors, biochemical, TCAMS library (AID 1159585; cut-off not given, nearly all actives have IC50 up to about 0.98 µM;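 also: inhibitors leave more ATP so luminescence rises with inhibition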); conditions: recombinant PfCDPK1, Kinase-Glo ATP depletion luminescence
[6] = molecular target: Plasmodium falciparum protein kinase 6 (PK6, PF3D7_1337100) (UniProt Q8IDW1); assay: PfPK6 kinase inhibitors, biochemical, TCAMS library (AID 1159586); conditions: recombinant PfPK6, Kinase-Glo ATP depletion luminescence
[7] = molecular target: Protein kinase 7 (PK7), Plasmodium falciparum 3D7 (PF3D7_0213400) (UniProt Q7YTF7); assay: inhibition of Plasmodium PK7 catalytic activity – biochemical, TCAMS antimalarial set, Kinase-Glo luminescence (AID 1159587); conditions: recombinant PfPK7, Kinase-Glo ATP depletion luminescence
[8] = molecular target: Calcium-dependent protein kinase 4 (Plasmodium falciparum (isolate 3D7)) (UniProt Q8IBS5); assay: PfCDPK4 kinase inhibitors, biochemical, TCAMS library (AID 1159588; cut-off not given, nearly all actives have IC50 up to about 0.91 µM); conditions: recombinant PfCDPK4, Kinase-Glo ATP depletion luminescence
Sequence of Calcium-dependent protein kinase 4 (Plasmodium falciparum (isolate 3D7)) (Q8IBS5 whole entry, looked up): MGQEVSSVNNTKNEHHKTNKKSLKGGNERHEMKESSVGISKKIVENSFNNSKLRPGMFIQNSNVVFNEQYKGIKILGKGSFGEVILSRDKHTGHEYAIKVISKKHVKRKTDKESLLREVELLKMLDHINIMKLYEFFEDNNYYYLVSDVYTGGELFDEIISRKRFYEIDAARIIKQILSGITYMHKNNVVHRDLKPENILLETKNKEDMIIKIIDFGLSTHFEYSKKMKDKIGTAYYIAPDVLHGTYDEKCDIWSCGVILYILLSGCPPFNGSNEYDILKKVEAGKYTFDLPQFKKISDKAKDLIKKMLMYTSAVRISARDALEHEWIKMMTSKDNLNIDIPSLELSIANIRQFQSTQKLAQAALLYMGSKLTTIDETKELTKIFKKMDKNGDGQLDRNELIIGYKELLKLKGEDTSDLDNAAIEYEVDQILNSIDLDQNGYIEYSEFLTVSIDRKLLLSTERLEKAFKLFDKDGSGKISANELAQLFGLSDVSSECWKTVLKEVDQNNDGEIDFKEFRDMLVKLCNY

Sequence of Protein kinase 7 (PK7), Plasmodium falciparum 3D7 (PF3D7_0213400) (Q7YTF7 1-343): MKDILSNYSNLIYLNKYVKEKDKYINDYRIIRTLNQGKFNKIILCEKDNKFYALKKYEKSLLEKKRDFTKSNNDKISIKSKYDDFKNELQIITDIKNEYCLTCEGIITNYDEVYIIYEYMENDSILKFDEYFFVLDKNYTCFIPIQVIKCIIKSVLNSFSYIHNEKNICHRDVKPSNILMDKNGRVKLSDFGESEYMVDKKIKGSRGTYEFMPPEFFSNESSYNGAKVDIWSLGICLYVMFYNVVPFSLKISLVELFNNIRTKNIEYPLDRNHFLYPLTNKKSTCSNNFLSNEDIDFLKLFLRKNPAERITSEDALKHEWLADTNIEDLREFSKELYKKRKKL
Sequence of Calcium-dependent protein kinase 1 (Plasmodium falciparum (isolate 3D7)) (P62344 whole entry, looked up): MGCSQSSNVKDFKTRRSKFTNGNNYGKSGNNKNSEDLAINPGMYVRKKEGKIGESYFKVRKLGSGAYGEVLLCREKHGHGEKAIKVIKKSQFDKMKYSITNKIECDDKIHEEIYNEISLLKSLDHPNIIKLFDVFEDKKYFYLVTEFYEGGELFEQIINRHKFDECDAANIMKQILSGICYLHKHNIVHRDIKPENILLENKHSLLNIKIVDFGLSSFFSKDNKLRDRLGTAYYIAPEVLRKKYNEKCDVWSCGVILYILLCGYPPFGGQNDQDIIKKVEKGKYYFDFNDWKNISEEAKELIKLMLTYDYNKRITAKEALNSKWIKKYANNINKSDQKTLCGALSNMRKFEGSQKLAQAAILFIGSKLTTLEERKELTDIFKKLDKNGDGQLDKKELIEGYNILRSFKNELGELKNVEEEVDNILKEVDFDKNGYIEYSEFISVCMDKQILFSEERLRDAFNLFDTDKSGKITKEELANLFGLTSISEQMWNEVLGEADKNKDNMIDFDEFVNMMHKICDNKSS
Sequence of L-lactate dehydrogenase (Plasmodium falciparum (isolate CDC / Honduras)) (Q27743 whole entry, looked up): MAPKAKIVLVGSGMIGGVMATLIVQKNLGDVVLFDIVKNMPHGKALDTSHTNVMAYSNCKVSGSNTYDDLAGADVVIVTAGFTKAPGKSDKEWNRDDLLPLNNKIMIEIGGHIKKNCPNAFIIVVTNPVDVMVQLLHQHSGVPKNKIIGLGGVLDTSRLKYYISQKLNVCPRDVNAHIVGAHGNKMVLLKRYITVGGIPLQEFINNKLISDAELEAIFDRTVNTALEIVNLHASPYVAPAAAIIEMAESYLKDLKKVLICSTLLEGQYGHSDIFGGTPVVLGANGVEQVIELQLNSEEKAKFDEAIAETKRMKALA
Sequence of Plasmodium falciparum protein kinase 6 (PK6, PF3D7_1337100) (Q8IDW1 1-305): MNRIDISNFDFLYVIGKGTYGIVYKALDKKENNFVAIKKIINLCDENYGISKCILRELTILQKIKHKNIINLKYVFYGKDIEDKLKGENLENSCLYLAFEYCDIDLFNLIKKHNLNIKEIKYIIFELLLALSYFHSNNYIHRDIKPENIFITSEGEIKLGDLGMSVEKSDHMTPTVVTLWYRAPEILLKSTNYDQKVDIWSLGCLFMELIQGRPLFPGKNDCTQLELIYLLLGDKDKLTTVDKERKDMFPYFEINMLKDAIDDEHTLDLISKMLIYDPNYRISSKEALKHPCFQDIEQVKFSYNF

## COc1ccc2nccc([C@@H](O)CN3CCC(NCc4cc5cc(C)ccc5s4)CC3)c2c1
[1]
  growth inhibition: 74% (active)
[2]
  inhibition: 13%
[3]
  inhibition: 3%
[4]
  growth inhibition: 92% (active)
[5]
  outcome: inactive
[6]
  outcome: inactive
[7]
  outcome: inactive
[8]
  outcome: inactive

## CCCCc1ccc(Cc2cnc3nc(N)nc(N)c3c2C)cc1
[1]
  growth inhibition: 5%
[2]
  inhibition: 64% (active)
[3]
  inhibition: 5%
[4]
  growth inhibition: 96% (active)
[5]
  outcome: inactive
[6]
  outcome: inactive
[7]
  outcome: inactive
[8]
  outcome: inactive

## O=C(NCC1CCN(C/C=C/c2ccccc2)CC1)Nc1ccc(Oc2ccccc2)cc1
[1]
  growth inhibition: 11%
[2]
  inhibition: 40%
[3]
  inhibition: -3%
[4]
  growth inhibition: 83% (active)
[5]
  outcome: inactive
[6]
  outcome: inactive
[7]
  outcome: inactive
[8]
  outcome: inactive

## NC1=NC(c2ccccc2)(c2ccccc2)C(=O)N1Cc1ccc(-c2ccncc2)cc1
[1]
  growth inhibition: 74% (active)
[2]
  inhibition: 20%
[3]
  inhibition: 5%
[4]
  growth inhibition: 96% (active)
[5]
  outcome: inactive
[6]
  outcome: inactive
[7]
  outcome: inactive
[8]
  outcome: inactive

## OC(CNCc1ccccc1OCc1ccccc1)c1cccc(Cl)c1 (stereo not given)
[1]
  growth inhibition: 100% (active)
[2]
  inhibition: -6%
[3]
  inhibition: 7%
[4]
  growth inhibition: 100% (active)
[5]
  outcome: inactive
[6]
  outcome: inactive
[7]
  outcome: inactive
[8]
  outcome: inactive

## CN(C)CCNc1cc(-c2cccnc2)nc(-c2ccncc2)n1
[1]
  growth inhibition: 98% (active)
[2]
  inhibition: 33%
[3]
  inhibition: -5%
[4]
  growth inhibition: 100% (active)
[5]
  outcome: inactive
[6]
  outcome: inactive
[7]
  outcome: inactive
[8]
  outcome: inactive

## Cc1cc(N[C@@H](Cc2ccccc2)C(=O)Nc2ccccc2)nc(NCCc2cccs2)n1
[1]
  growth inhibition: 72% (active)
[2]
  inhibition: -1%
[3]
  inhibition: -1%
[4]
  growth inhibition: 100% (active)
[5]
  outcome: inactive
[6]
  outcome: inactive
[7]
  outcome: inactive
[8]
  outcome: inactive

## CCCN1CCN(CCCNc2c3ccccc3nc3ccccc23)CC1
[1]
  growth inhibition: -1%
[2]
  inhibition: 36%
[3]
  inhibition: -7%
[4]
  growth inhibition: 99% (active)
[5]
  outcome: inactive
[6]
  outcome: inactive
[7]
  outcome: inactive
[8]
  outcome: inactive

## CN1CCC[C@H]1COc1ccc(CN2CC[C@H](NC(=O)c3ccc(Cl)c(Cl)c3)C2)cc1Cl
[1]
  growth inhibition: 44%
[2]
  inhibition: 53% (active)
[3]
  inhibition: -2%
[4]
  growth inhibition: 97% (active)
[5]
  outcome: inactive
[6]
  outcome: inactive
[7]
  outcome: inactive
[8]
  outcome: inactive

## c1ccc2c(NCCc3cnc[nH]3)c3ccccc3nc2c1
[1]
  growth inhibition: -1%
[2]
  inhibition: 20%
[3]
  inhibition: 6%
[4]
  growth inhibition: 91% (active)
[5]
  outcome: inactive
[6]
  outcome: inactive
[7]
  outcome: inactive
[8]
  outcome: inactive

## Cc1cccc2[nH]c(-c3cccc(-c4ccc(NC(=O)C5CCN(C)CC5)cc4)c3)nc12
[1]
  growth inhibition: 100% (active)
[2]
  inhibition: 16%
[3]
  inhibition: 3%
[4]
  growth inhibition: 101% (active)
[5]
  outcome: inactive
[6]
  outcome: inactive
[7]
  outcome: inactive
[8]
  outcome: inactive

## O=C(Nc1ccc(Cn2ncc(N3CCNCC3)c(Cl)c2=O)cc1)Nc1ccc(-c2ccccc2)cc1
[1]
  growth inhibition: 33%
[2]
  inhibition: 29%
[3]
  inhibition: -1%
[4]
  growth inhibition: 98% (active)
[5]
  outcome: inactive
[6]
  outcome: inactive
[7]
  outcome: inactive
[8]
  outcome: inactive

## O=C(N[C@H](Cc1ccc(Cl)cc1)C(=O)N1CCN(c2ccnc3cc(Cl)ccc23)CC1)[C@H]1Cc2ccccc2CN1
[1]
  growth inhibition: 41%
[2]
  inhibition: 16%
[3]
  inhibition: 5%
[4]
  growth inhibition: 85% (active)
[5]
  outcome: inactive
[6]
  outcome: inactive
[7]
  outcome: inactive
[8]
  outcome: inactive

## Cc1nc(N)nc(N)c1CCCOc1cccc(Cl)c1
[1]
  growth inhibition: -1%
[2]
  inhibition: 16%
[3]
  inhibition: -4%
[4]
  growth inhibition: 96% (active)
[5]
  outcome: inactive
[6]
  outcome: inactive
[7]
  outcome: inactive
[8]
  outcome: inactive

## Cc1nnc2c(NC(=O)/C=C/c3ccc(OC(F)(F)F)cc3)cc3cc(Cl)ccc3n12
[1]
  growth inhibition: 99% (active)
[2]
  inhibition: 19%
[3]
  inhibition: 4%
[4]
  growth inhibition: 94% (active)
[5]
  outcome: inactive
[6]
  outcome: inactive
[7]
  outcome: inactive
[8]
  outcome: inactive

## CCn1cc(CN2CCCC(C(=O)Nc3ccc(-c4nc5ccccc5[nH]4)cc3)C2)cn1 (stereo not given)
[1]
  growth inhibition: 26%
[2]
  inhibition: 8%
[3]
  inhibition: -1%
[4]
  growth inhibition: 100% (active)
[5]
  outcome: inactive
[6]
  outcome: inactive
[7]
  outcome: inactive
[8]
  outcome: inactive

## CC(C)C[C@H](Nc1ccnc(NCC2CCCCC2)n1)C(=O)Nc1ccccc1
[1]
  growth inhibition: 42%
[2]
  inhibition: 6%
[3]
  inhibition: 2%
[4]
  growth inhibition: 87% (active)
[5]
  outcome: inactive
[6]
  outcome: inactive
[7]
  outcome: inactive
[8]
  outcome: inactive

## CC(C)CNCc1cccc(-c2cccc(CN(CCCN3CCN(C)CC3)C(=O)Nc3ccccc3)c2)c1
[1]
  growth inhibition: 76% (active)
[2]
  inhibition: 25%
[3]
  inhibition: 1%
[4]
  growth inhibition: 95% (active)
[5]
  outcome: inactive
[6]
  outcome: inactive
[7]
  outcome: inactive
[8]
  outcome: inactive

## O=C(Nc1ccc(Cn2ncc(N3CCCNCC3)c(Cl)c2=O)cc1)Nc1cccc(SC(F)(F)F)c1
[1]
  growth inhibition: 33%
[2]
  inhibition: 12%
[3]
  inhibition: 4%
[4]
  growth inhibition: 92% (active)
[5]
  outcome: inactive
[6]
  outcome: inactive
[7]
  outcome: inactive
[8]
  outcome: inactive

## Cc1ncccc1-c1cccc2c(NC(=O)Nc3ccc4nccc(N5CCN(C)CC5)c4c3)cccc12
[1]
  growth inhibition: 96% (active)
[2]
  inhibition: 19%
[3]
  inhibition: -6%
[4]
  growth inhibition: 101% (active)
[5]
  outcome: inactive
[6]
  outcome: inactive
[7]
  outcome: inactive
[8]
  outcome: inactive
